Assay outcomes: PubChem, The Scripps Research Institute Molecular Screening Center
Hits are enriched below; roughly 4.1% of the tested compounds scored in any of these assays.
hcDAF12 agonist: activates DAF-12 receptor from parasite H. contortus; HEK293 hcDAF-12 lit1-tk-luc reporter, luminescence; 0% DMSO, 100% Δ7-dafachronic acid; 1.4% of 370,000 active; activation, % at 6.8 µM;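 active = activation above the mean of all tested compounds plus 3 SD, cut at about 5.5% in these data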;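 also: 100% = response to 3 µM Δ7-dafachronic acid high control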
ssDAF-12 act: S. stercoralis DAF-12 activation, primary screen; HEK293 ssDAF-12/GRIP1 lit1-tk-luc reporter, luminescence; % of 3 µM dafachronic acid response; activation, % at 6.8 µM; 1% of 370,000 active; AID 652126;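 active = activation above the mean over all tested compounds plus 3 SD, cut at about 0.9% in these data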;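 also: 0% = DMSO-only wells and 100% = 3 µM delta7-dafachronic acid wells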
DAX1 inh-1: inhibitors of DAX1 repression of SF-1 activated StAR promoter; HEK293T StAR-luciferase reporter, SF-1/DAX-1 repression relief; inhibition, % at 6.8 µM; 1.1% of 370,000 active; AID 652010;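 active = inhibition above the mean over all tested compounds plus 3 SD, cut at about 3.6% in these data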;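 also: 0% = DAX-1 cells with DMSO and 100% = cells lacking DAX-1 with DMSO; higher inhibition means more luminescence from relief of DAX-1 repression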
hgDAF-12 ag: hgDAF-12 agonism, primary luciferase screen. HEK293 GAL4-hgDAF12 UAS-luciferase reporter, agonist luminescence; normalized to butyrate control. activation, % at 6.8 µM. 1.8% of 370,000 active;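 active = activation above a cutoff set at the mean of all screened compounds plus 3 SD, cut at about 10% in these data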;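 also: 0% = DMSO wells and 100% = sodium butyrate wells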
DAX1 inh-2: NR0B1 (DAX1) inhibition | AID 504766 | inhibition, % at 6.75 µM | HEK293 Gal4-DAX1 luciferase reporter, luminescence | 0.99% of 340,000 active | P51843;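 active = inhibition above the mean over all tested compounds plus 3 SD, cut at about 4.2% in these data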;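 also: 0% = DAX1-transfected cells with DMSO and 100% = empty-vector control cells with DMSO; inhibition shows as a rise in luminescence from relieved DAX1 repression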
Target sequence (P51843 207-470 limits assumed): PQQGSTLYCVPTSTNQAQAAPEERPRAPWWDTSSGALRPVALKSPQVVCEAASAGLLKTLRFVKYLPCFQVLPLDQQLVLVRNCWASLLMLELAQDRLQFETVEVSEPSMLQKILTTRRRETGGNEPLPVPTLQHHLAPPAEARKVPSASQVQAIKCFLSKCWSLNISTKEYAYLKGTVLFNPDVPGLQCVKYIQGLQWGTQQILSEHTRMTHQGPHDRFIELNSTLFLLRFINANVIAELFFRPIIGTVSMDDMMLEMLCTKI
Starred values were filed as active, the others as inactive; x = not tested or not shown.

SMILES	hcDAF12 agonist	ssDAF-12 act	DAX1 inh-1	hgDAF-12 ag	DAX1 inh-2
OC1COC(c2ccccc2)OC1C1OC(c2ccccc2)OCC1O (stereo not given)	0	-2	-1	1	4.9*
COC(=O)[C@]12C[C@H](CC(=O)N3CCN(C(=O)C4CC4)CC3)C(=O)N(CCc3ccc(OC)c(OC)c3)C1=C[C@H](C(C)C)O[C@@H]2C1CC1	1	-1	0	3	x
COc1ccc(-c2c(C)nc3c(-c4ccc(F)cc4)cnn3c2N)cc1	0	0	0	7	5.2*
COc1ccc(S[C@]2(C(=O)N3CCCC3)CC(=O)N[C@@H]2c2ccc(OC)cc2)cc1	-2	-1	-1	-2	x
CC(=O)C1=C(O)C(=O)N(c2ccc(Br)cc2)C1c1ccccc1[N+](=O)[O-] (stereo not given)	4	1	0	1	-1
COCCNC(=O)c1ccc(CS(=O)(=O)c2ccc(OC)cc2)o1	0	-1	-1	-4	5.2*
C=CCNC(=O)CN(C(=O)c1csc2ccc(Cl)cc12)c1cccc(Br)c1	1	-1	0	-1	x
CC1CCN(CCCNC(=O)c2cc3c(=O)n(C)c4ccccc4c3n2C)CC1	3	-1	4.7*	2	6.0*
COC(=O)c1ccc(S(=O)(=O)N2CCC(NC(=O)Cc3ccccc3)CC2)cc1	0	-1	0	0	x
Brc1ccc(-c2nc3ccc(Br)cn3c2Cc2ccccc2)cc1	0	-1	-3	12*	x
COc1ccc(CNc2nc3nc(C)cc(C)n3n2)cc1	0	-1	2	2	1
CCOC(=O)Nc1ccc(S(=O)(=O)N2CCC(c3nc4ccccc4[nH]3)CC2)cc1	-1	-1	-1	-1	1
O=C(CSCc1ccccc1Cl)Nc1ccc2c(c1)OCCO2	3	-1	3	11*	5.8*
Cc1cc(NC(=O)CSCC(=O)Nc2nc3ccccc3[nH]2)no1	5.8*	1	3	3	1
Cc1ccc(Cc2c(-c3ccc(Cl)cc3)nc3cc(C)c(Br)c(C)n23)cc1	3	1.2*	4.1*	3	x
COC(=O)[C@H]1C[C@@]2(c3ccccc3)c3ccccc3N[C@H]2N1	5	0	0	1	x
CCOC(=O)c1[nH]c2ccc(OC)cc2c1NC(=O)c1ccccc1C(=O)O	2	0	1	5	4.3*
Cc1occc1-c1nnc(SCC(=O)Nc2ccncc2)n1-c1ccccc1	-2	-2	0	-3	x
CCCCNc1cc(=O)n(C)c(=O)[nH]1	-1	0	0	-1	8.1*
Cc1ccc(-c2[nH]ncc2/C=N/n2c(COc3ccccc3C)nc3ccccc3c2=O)cc1	0	-1	-1	13*	-2
O=C(NC1CCCCN(Cc2cccc(Cl)c2)C1=O)c1ccc(COc2ccccc2)cc1 (stereo not given)	-6	-2	-4	-6	x
CCOC(=O)C1=NOC2(C1)C(=O)Nc1c(Cl)cccc12 (stereo not given)	5.7*	0	0	5	x
CC1(C)CC(N=c2cc(-c3ccccc3)oc3ccc(Cl)cc23)CC(C)(C)N1	-1	-1	0	4	5.9*
N#Cc1ccccc1NC(=S)NC(=O)c1cccs1	6.0*	1	3	10	2
Cc1cccc(OCC(=O)N=Nc2c(O)[nH]c3ccc([N+](=O)[O-])cc23)c1	5	0	0	2	x
SMILES	hcDAF12 agonist	ssDAF-12 act	DAX1 inh-1	hgDAF-12 ag	DAX1 inh-2
CC(C)CC(=O)c1c(O)cc(O)c2c1OC1=C(C(=O)C(C)(C)C(=O)C1(C)C)C2CC(C)C (stereo not given)	-1	0	-1	-1	x
N/C(=N\N=C\c1ccc(Br)o1)c1nonc1N	3	0	1	13*	6.1*
CC(=O)Nc1nc(-c2ccc3ccccc3c2)cs1	5	0	2	13*	3
CC(=O)COC(=O)C1CCN(S(=O)(=O)c2cc([N+](=O)[O-])ccc2Cl)CC1	1	-1	0	0	4.3*
O=C(O)Cn1ccc2ccccc21	5.7*	1	0	1	0
Cc1cc(C)nc(NC(=O)Nc2ccc3c(c2)OCO3)c1	4	-1	1	11*	3
O=C(CSc1ccccc1)Nc1nccs1	1	0	0	6	-1
COC(=O)C1=C(C)N(C)C(=NCc2ccc(C(F)(F)F)cc2)NC1c1cccc(Cl)c1 (stereo not given)	-1	0	0	0	x
Cc1cc2nc(C3CCCCC3)c(Cc3ccccc3C(F)(F)F)n2c(C)c1Br	-1	0	0	2	x
COc1ccc(Nc2nnc(SCC(=O)NC3CCS(=O)(=O)C3)s2)cc1 (stereo not given)	2	0	3.6*	2	1
c1nc(NCC2CCOC2)c2cc(-c3ccc4c(c3)OCO4)ccc2n1 (stereo not given)	-1	-1	x	2	x
COc1ccccc1OCCSc1nnnn1-c1ccc(C)cc1	-2	-1	1	4	0
CC(C)(C)c1ccc(OCCC(=O)Nc2ccc(N3CCOCC3)cc2N2CCOCC2)cc1	0	0	4.0*	1	-2
COc1ccc(-c2ccc(C(=O)Nc3ccc(NC(C)=O)cc3)c3occc23)c(C)c1	0	-1	-1	1	x
O=C(Nc1ccccc1C(F)(F)F)OC1CCC12CCC(c1ccccc1)CC2 (stereo not given)	0	-2	0	-1	x
C[C@@H](NC(=O)[C@@H]1Cc2ccccc2CN1)C(=O)Nc1ccc2c(c1)OCO2	-1	-1	1	3	5.2*
CCSc1ccc(-c2cccc([N+](=O)[O-])c2)nn1	6.2*	0	2	13*	0
Cc1cc(C)c(NC(=O)C2CCCN2C)c(C)c1 (stereo not given)	1	-1	0	2	8.0*
COc1cccc(NC(=O)Nc2c(-c3ccc(C)cc3)nc3ncccn23)c1	2	0	0	2	x
C=CCn1cnc2c(nnn2Cc2ccc(F)cc2)c1=O	-2	-1	0	0	4.6*
Cc1ccc(C(=O)NC(=S)NCC2CCCO2)cc1Br (stereo not given)	5.7*	0	1	10	2
C/C=C/COC(=O)c1[nH]c2c(c1C)C(=O)CC(c1ccco1)C2 (stereo not given)	-2	0	2	-3	-4
CCCCCCNC(=O)C1CSCCS(=O)(=O)N1Cc1ccc(F)cc1 (stereo not given)	-2	-1	0	-1	x
CC(=O)C1=C(O)C(=O)N(CCc2c[nH]c3ccccc23)C1c1ccc(O)cc1 (stereo not given)	2	0	0	2	4.4*
CCNC(=O)COc1ccc(Br)cc1Cl	0	-1	0	4	-1
CN(Cc1ccccc1)C(=C(Cl)Cl)/C(=C1/NCCN1C)[N+](=O)[O-]	-1	0	0	1	5.4*
COC(=O)[C@]12C[C@H](CC(=O)NCC3CCCCC3)C(=O)N(Cc3ccccc3)C1=C[C@H](COCc1ccccc1)O[C@@H]2C	-2	-1	0	3	x
Cc1nc2ccccc2n1C(=O)c1ccc(Cl)cc1[N+](=O)[O-]	5.8*	-1	0	-1	0
